# In PubChem BioAssay (EPA / NIEHS):
# Calls of active or inactive are those of the source. Rule for the calls: active = hit-call score of the fitted dose curve at least 0.9, where 1 is the maximum; inactive = score below 0.9.
# Read-out: 3-Hydroxy-3-Methylglutaryl-CoA Synthase 2 (HMGCS2), HMGCS2 (gene 3158)
# Experiment: LTEA_HepaRG_HMGCS2: Life Technologies and Expression Analysis (LTEA) Assay for 3-Hydroxy-3-Methylglutaryl-CoA Synthase 2 (HMGCS2) using HepaRG (AID 2283504)
# Conditions: mRNA level, 48 h; actives raise or lower the signal
# Protocol: LTEA_HepaRG is a cell based, multiplexed-readout assay that uses HepaRG, a human liver cell line, with measurements taken at 48 hours after chemical dosing on a 96-well plate.LTEA_HepaRG_HMGCS2 is one of 102 assay component(s) measured in the LTEA HepaRG cell culture assay. It is a marker of Steatosis.Data from the assay component LTEA_HepaRG_HMGCS2 was analyzed into 1 endpoint. This assay endpoint, LTEA_HepaRG_HMGCS2, was analyzed with bidirectional fitting relative to DMSO as the negative control and baseline of activity. Using a type of inducible reporter, measures of mRNA induction for gain or loss-of-signal activity can be used to understand regulation of transcription factor activity. To generalize the intended target to other relatable targets, this assay endpoint is annotated to the lyase intended target family, where the subfamily is HMG-CoA synthase.
# A total of 1060 chemcials from the ToxCast library were tested in eight-point concentration-response experiments. Cell culture and cytotoxicity assays were conducted at Thermo Fisher Scientific's Custom Services facility (Madison, WI). A single lot of human HepaRG cells (Thermo Fisher Scientific, Frederick, MD) was used for the cell culture experiments. 96-well format collagen type I coated plates of human HepaRG cells were prepared using established methods. Briefly, cryopreserved HepaRG cells were thawed, plated at a density of approximately 100,000 cells/well in HepaRG Thaw, Plate, and General Purpose media (HPRG770, Thermo Fisher Scientific), and incubated for 48 hours. 0.5% DMSO was selected as vehicle control to balance the requisite need of DMSO in HepaRG cultures to maintain differentiation (for example, baseline metabolism, proportions of hepatocytes vs. cholangiocytes), while enabling further hepatic receptor pathway activation (for example, PXR and CAR) in response to chemical exposure. 48 hours after plating, the culture medium was replaced with HepaRG Serum-Free Incudtion Media. Cells were exposed to each test chemical in duplicate and maintained in CO2 incubators for another 48 hours. Chemical plates were thawed to room temperature and 200x concentrations of treatment groups were prepared. 8-point conentration-reponse curves were made with the highest exposure at 100 uM, followed by half-log dilutions, all in 0.5% DMSO. Each test plate contained variouse controls, induction positive controls (1mM phenobarbital), cytotoxicity positive controls ([…] aflatoxin B1), vehicle controls (0.5% DMSO), and total lysis controls (0.5% DMSO). Cell morphology images were taken using an Essen IncuCyte FLR automated microscope, with six 96-well plates imaged in about 24 minutes. Images were captured and exported and JPEG files. Spent culture media was transfered to black-well plates for the LDH assay, and remaining media was sorted at -80 C for later use. Cells were treated with RLT buffer and frozen until shipped for gene expression analysis. Total RNA was isolated from the cell suspension in 75 uL of Buffer RLT (Qiagen, Germantown, MD 20874) by Quintiles/Expression Analysis (Durham, NC) using a custom isolation procedure. Total RNA from each plate well was transferred to a preamplification plate. Fluidigm's 96.96 Dynamic ArrayTM (Fluidigm, Amsterdam, the Netherlands) technology was used for gene expression analyses by quantitative reverse transcription polymerase chain reaction (qRT-PCR, performed by Quintiles/Expression Analysis, Durham, NC)89. Standard TaqManTM Assays (Applied Biosystems/ThermoFisher Scientific, Foster City, CA) were used to assess the expression of 93 genes selected based on their selectivity and sensitivity to important hepatic receptors known to be modulated by environmental chemicals; importance in human hepatocyte functionality; and hepatotoxicity. […]
SMILES,outcome,AC50
CCCC(CCC)C(=O)O,inactive,
O=c1[nH]cnc2c1ncn2[C@H]1CC[C@@H](CO)O1,inactive,
CCCc1ccccc1,inactive,
CCc1ccc(O)c(C(C)(C)C)c1,inactive,
NC(N)=O,inactive,
c1ccc2ncccc2c1,inactive,
COS(C)(=O)=O,inactive,
OCc1ccccc1,inactive,
CCn1nc(C)c2c1C(=O)NCC(c1ccc(O)cc1)=N2,inactive,
Nc1ccn([C@@H]2O[C@H](CO)[C@@H](O)[C@@H]2O)c(=O)n1,inactive,
CCCCCCCCCCCCCCCCOS(=O)(=O)O,inactive,
CCCCCOC(C)=O,inactive,
OC[C@H]1O[C@@](CO)(O[C@H]2O[C@H](CO)[C@@H](O)[C@H](O)[C@H]2O)[C@@H](O)[C@@H]1O,inactive,
CCOC(N)=O,inactive,
Cn1c(=O)c2[nH]cnc2n(C)c1=O,inactive,
CC(C)c1nnc2ccc(-c3ocnc3-c3cc(F)ccc3F)cn12,,59.1 µM (active)
O=C(NO)C1(NS(=O)(=O)c2ccc(Oc3ccc(F)cc3)cc2)CCOCC1,,83.3 µM (active)
OCCOCCOCCO,inactive,
C=CCc1cc(S(=O)(=O)c2ccc(O)c(CC=C)c2)ccc1O,,86.3 µM (active)
CCOc1ccc2[nH]cc(C(=O)NCc3ccccc3)c(=O)c2n1,inactive,

SMILES,outcome,AC50
COCc1nnc(-c2ccc[n+]([O-])c2)n1-c1c(Cl)c(Cl)cc2[nH]c(=O)c(=O)[nH]c12,inactive,
CNC(C)=O,inactive,
O=C(O)c1cccc(C[C@@H]2COc3ccc(OCc4nc5cc(F)ccc5s4)cc3[C@@H]2O)c1,,66.8 µM (active)
O=S1(=O)CCCO1,inactive,
NNC(=O)c1ccncc1,inactive,
CCCCCCCCN(C)C,inactive,
COc1cc(C(C)C)c2c(c1)S(=O)(=O)N(COc1cc(=O)n3cccc(OCCN4CCCCC4)c3n1)C2=O,,20 µM (active)
Cc1nc(-c2ccccn2)ncc1C(=O)Nn1cc(C)c2cc(F)ccc21,,66.8 µM (active)
CCCOc1ccc(S(=O)(=O)N2CCN(CC)CC2)cc1-c1nc2c(CC)n(Cc3ccccn3)nc2c(=O)[nH]1,inactive,
CC1(C)C(=O)N(Cl)C(=O)N1Cl,inactive,
O=C(O)c1cccc(C(=O)O)c1,inactive,
Cc1ncc([C@@H](CCCCCCc2ccc3c(n2)NCCC3)CC(=O)O)cn1,inactive,
OC(Cn1cncn1)(Cn1cncn1)c1ccc(F)cc1F,inactive,
CCCCCCCCCCCCCCO,inactive,
OC[C@H]1O[C@@H]2O[C@H]3[C@H](O)[C@@H](O)[C@@H](O[C@H]4[C@H](O)[C@@H](O)[C@@H](O[C@H]5[C@H](O)[C@@H](O)[C@@H](O[C@H]6[C@H](O)[C@@H](O)[C@@H](O[C@H]7[C@H](O)[C@@H](O)[C@@H](O[C@H]1[C@H](O)[C@H]2O)O[C@@H]7CO)O[C@@H]6CO)O[C@@H]5CO)O[C@@H]4CO)O[C@@H]3CO,inactive,
CC(C)CCCCCCOC(=O)C1CCCCC1C(=O)OCCCCCCC(C)C (stereo not given),inactive,
c1ccc(C(O[C@@H]2CCCN(CCc3ccc4c(c3)OCO4)C2)c2ccccc2)cc1,,80.8 µM (active)
OC(CCl)CCl,inactive,
COc1cc2c(c(OC)c1OC)-c1ccc(OC)c(=O)cc1[C@@H](NC(C)=O)CC2,,0.286 µM (active)
CCCCCCCC/C=C\CCCCCCCC(=O)OC[C@@H](O)[C@H]1OC[C@H](O)[C@H]1O,inactive,
